Shown are actives, neighbours in structure and some others; about 1.8% of the full set was active somewhere.
TCR activator = activates T cell receptor signaling | primary human leukocytes, anti-CD3, IL-2 HTRF, 48 h | Potency, µM (titrated, usually from 9.22 µM), for the others: top-dose activation of IL-2 secretion, hits mostly activators | 330,000 tested, under 10 active | AID 504894; further: % of control where 0% means no effect
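1) Mix primary human leukocytes, a-CD3 beads and compound. 2) Incubate 48 hr. 3) Add HTRF IL-2 reagents (a-IL-2-K, a-IL-2-d2).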
Mito fusion yeast = blocks mitochondrial division or promotes mitochondrial fusion | S. cerevisiae fusion-defective mutant growth rescue, CellTiterGlo 48 h | actives 0.23% (n = 320,000) | Potency, µM (series often up to 46.1 µM), inactives show top-dose growth rescue (activation), most hits filed as activators | AID 485298; further: potency means the concentration at half of the fitted maximal effect; % of control where 0% means no effect; nearly all actives have a fitted effect of over 45% in size
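Compounds are tested for their ability to restore growth of mitochondrial fusion-defective yeast strains at non-permissive 37C in YPEG medium over 48 hours. Viability is quantified by luciferase luminescence.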
Glioma ERSR ind = induces the endoplasmic reticulum stress response in human glioma cells. U87-MG GRP78 promoter luciferase reporter, 16 h. Potency, µM, for the others: at the highest dose activation, hits mostly activators. AID 602332. actives 0.02% (n = 420,000); further: potency means the concentration at half of the fitted maximal effect; series mostly up to about 76 µM; % of control where 0% means no effect; nearly all actives have a fitted effect of over 35% in size
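ERSR induction read as luciferase luminescence (Bright-Glo, 10 min at room temperature) in stably transfected human U87-MG glioma cells exposed to compounds for 16 h, using GRP78 as sensor.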
A-T KAP1 phos = candidate therapy for ataxia-telangiectasia. F2112 A-T fibroblasts, KAP-1 phosphorylation AlphaLISA; neocarzinostatin DNA damage 30 min before lysis. Potency, µM (top dose mostly 57.5 µM), for the others: at the highest dose activation, usual class: activators. actives 0.19% (n = 320,000). AID 485349; further: potency means the concentration at half of the fitted maximal effect; % of control where 0% means no effect; nearly all actives have a fitted effect of over 45% in size
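hTERT-immortalized A-T patient fibroblasts (F2112), 500 cells/well in OPTI-MEM, 1% FBS, got compounds for 60 min, then NCS for 30 min at 37C. Lysates were then assayed for phospho-KAP-1 by AlphaLISA (anti-pKAP1 donor, anti-KAP1 acceptor beads), 6 hr at 25C.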
ClpP mod = qHTS Assay for Activators of ClpP | Potency, µM (top dose mostly 57.5 µM), for the others: top-dose activity change, negative = active | ATP-dependent Clp protease proteolytic subunit (Bacillus subtilis (strain 168)), P80244 | purified B. subtilis ClpP, FRET peptide cleavage, 20 min | actives 1.9% (n = 340,000); active means well fitted falling curve with a large enough effect; inconclusive means small, poorly fitted or top-dose-only effect; inactive means no such curve, though single readings can be large or run the other way; further: potency means the concentration at half of the fitted maximal effect; the source files actives as falling curves though it sought activators and does not explain the sign; nearly all actives have a fitted effect of over 65% in size
Target sequence (P80244 whole entry, looked up): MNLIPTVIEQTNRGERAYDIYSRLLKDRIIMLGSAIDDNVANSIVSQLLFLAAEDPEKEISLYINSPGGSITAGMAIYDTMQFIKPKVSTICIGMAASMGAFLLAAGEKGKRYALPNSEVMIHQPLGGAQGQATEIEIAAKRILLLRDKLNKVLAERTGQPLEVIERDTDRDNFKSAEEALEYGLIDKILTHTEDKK
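Purified B. subtilis ClpP, 10 microg/mL final in Tris/HCl pH8 with KCl, BSA, glycerol and Tween-20, cleaved an Abz/nitrotyrosine-quenched decapeptide. Fluorescence (ex 320, em 430) was read at 0 and 20 min at room temperature. Delta was normalized to 5.8 microM ADEP and DMSO/no-enzyme controls.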
MBNL1 CUG block = blocks human MBNL1 binding to CUG repeat RNA | Q9NR56 | TR-FRET MBNL1-His/biotin-(CUG)12 binding, 665/545 ratio | Potency, µM (doses to about 57.5 µM), for inactives: at the highest dose activity change, negative = inhibition, most hits filed as inhibitors | actives 0.036% (n = 280,000) | AID 2675; active means well fitted inhibition curve with a large enough effect in the signal ratio, with a control signal flat, not every such curve was filed as active; inconclusive means small, poorly fitted or top-dose-only effect, or effect the other way, or a change in a side signal; inactive means no such curve, though single readings can be large or run the other way; the % refers to the signal ratio; further: potency means the concentration at half of the fitted maximal effect; on the % scale 0 is the no-effect control and ±100 the full control effect
Target sequence (Q9NR56 whole entry, looked up): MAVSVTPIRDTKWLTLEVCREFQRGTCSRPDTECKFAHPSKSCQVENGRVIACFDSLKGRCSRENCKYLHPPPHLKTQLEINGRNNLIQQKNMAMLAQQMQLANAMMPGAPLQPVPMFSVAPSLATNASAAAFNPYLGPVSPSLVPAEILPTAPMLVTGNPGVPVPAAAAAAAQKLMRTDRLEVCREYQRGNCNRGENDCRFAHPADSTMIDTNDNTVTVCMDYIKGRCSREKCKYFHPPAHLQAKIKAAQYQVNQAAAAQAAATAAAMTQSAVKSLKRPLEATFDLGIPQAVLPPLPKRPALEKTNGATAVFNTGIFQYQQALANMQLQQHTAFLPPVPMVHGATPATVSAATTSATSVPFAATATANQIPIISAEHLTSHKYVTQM
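Compound titration spanned 92 nM–58 uM against the MBNL1-His/biotin-(CUG)12 complex. After 60 min at room temperature with 5 nM streptavidin-XL665 and 0.055 ng/ul terbium anti-His, ratiometric 665/545 nm emission (Ex 340 nm) normalized to controls.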
Starred values were filed as active, the others as inactive; ? = inconclusive; . = no result shown; ! = a repeat was not active; [ ] = remark or other dose. Unless noted, the call rests on the fitted dose curve; in most records, active means well fitted curve in the direction sought with a large enough effect; inconclusive means small, poorly fitted or top-dose-only effect, or another doubt; inactive means no such curve, though single readings can be large; an effect the other way counts as inactive or inconclusive.

SMILES | TCR activator | Mito fusion yeast | Glioma ERSR ind | A-T KAP1 phos | ClpP mod | MBNL1 CUG block
CCOC(=O)C1(Cc2ccccc2)CCN(Cc2cccn2-c2nccs2)CC1 | -4.3% | 1.4% | -5.1% | 5.9% | 4.47µM* | -8.8%
CCNC(=O)c1ccc(CSc2nc3cccnc3n2Cc2ccc(OC)cc2)cc1 | . | . | -3.0% | . | 3.7% | .
O=c1[nH]/c(=C/c2ccc3c(c2)OCO3)c(=O)[nH]/c1=C\c1ccc2c(c1)OCO2 | . | . | -3.1% | . | 0.5% | .
CCc1ccc(S(=O)(=O)c2n[nH]n3c2nc(=O)c2ccccc23)cc1 | -7.0%[46.1 µM] | 0.8% | -1.1% | -1.5% | 31.6µM* | -4.0%
Cc1ccc(C)c(-n2c(-c3ccc4c(c3)OCO4)n[nH]c2=S)c1 | -5.3% | 3.2% | -0.2% | 5.4% | 28.2µM* | 16.9%
CCOc1ccccc1Nc1cc(C)c2cccc(C)c2n1 | -1.3% | -0.5% | -2.0% | 9.3% | . | -0.8%
O=C(c1cc(C(F)(F)F)cc(C(F)(F)F)c1)N1CCC2(CC1)CN(c1ncccn1)C2 | . | . | -4.3% | . | . | .
Cc1[nH]nc2c1C(c1ccsc1C)C(C#N)=C(N)O2 (configuration not stated) | -3.5% | -8.3% | -2.7% | -5.4% | -0.5% | 8.1%
COc1ccc(OC)c(NC(=O)CNC(=O)c2cccs2)c1 | 2.6% | 2.7% | -3.3% | . | 1.1% | -10.5%
COc1ccc(-c2sc3ccc(OC)cc3c2C#CCCO)cc1 | 5.5% | 18.0% | 3.2% | ? | 4.1% | 18.8%
CCc1ccc(-c2cc(C)no2)cc1S(=O)(=O)Nc1ccc(C)cn1 | -3.0% | 1.4% | -5.2% | 3.5% | 31.6µM*! | -10.1%
C=CCOc1c(CNc2ccc(C(=O)O)cc2)cccc1OCC | 1.8% | 6.8% | 2.9% | 0.8% | -12.3% | -2.8%
Cc1cc(C)c(Cc2c(C)nc3c(C(=O)NCc4ccco4)cnn3c2C)c(C)c1 | 2.3% | 10.7% | -2.3% | -4.3% | 20µM* | -0.8%
CCC1CCCN1Cn1cnc2c([nH]c3ccccc32)c1=O (configuration not stated) | -2.8% | 4.4% | 0.6% | 10.8% | 25.1µM* | -13.5%
CCn1c(C(=O)NCc2ccccc2Br)cc2oc3ccccc3c21 | . | . | -2.1% | . | 22.4µM* | .
CCCCc1oc2ccc(NS(C)(=O)=O)cc2c1C(=O)c1ccc(OCCCN(CCCC)CCCC)cc1 | . | . | -11.2% | . | . | .
COC(=O)c1c(OCc2ccccn2)cc(=O)n2c1CCN(Cc1ccc3c(c1)CCCN3C)CC2 | . | . | -1.8% | . | . | .
Cc1ccc(N=Nc2[nH]c3ccccc3c2O)cc1 | -10.7%[46.1 µM] | 6.3% | 3.8% | 7.1% | 25.1µM* | -7.1%
Cc1ccc(C(=O)Nc2ccc(C)c(S(=O)(=O)Nc3ccccc3Cl)c2)s1 | 3.6%[46.1 µM] | -5.6% | -8.5% | -4.2% | -10.2% | -8.3%
CCCN1CCC(=O)N(C(CSc2ccc(C)cc2)CC(C)C)CC1 (configuration not stated) | . | . | -2.5% | . | . | .
COc1cccc(-c2cnc(NCc3cc(Cl)ccc3O)n2C)c1 | -1.0% | 10.0% | -4.9% | 0.1% | 28.2µM* | 5.5%
COc1cccc(OC)c1C(=O)NC(=O)Nc1c(C)cccc1C | -7.0% | 8.2% | -3.1% | 3.55µM* | -1.6% | -7.6%
O=C(Nc1ccc(-c2nc3ccccc3[nH]2)cc1)c1ccc(N2C(=O)CCC2=O)cc1 | -3.7%[46.1 µM] | -3.1% | -5.1% | 1.0% | 22.4µM* | .
CCN(CC)CCCN(Cc1cc2cc3c(cc2[nH]c1=O)OCCO3)C(=O)Nc1ccc(F)cc1 | 0.3% | 7.7% | -1.0% | -4.5% | 28.2µM* | -26.1%
CCOc1ccc(CN2CCOc3ccc(C(O)c4cccnc4)cc3C2)cc1 (configuration not stated) | . | . | -4.1% | . | . | .
SMILES | TCR activator | Mito fusion yeast | Glioma ERSR ind | A-T KAP1 phos | ClpP mod | MBNL1 CUG block
CC(=O)NNC(=O)CN1C(=O)/C(=C/c2ccccc2)SC1=S | -0.4% | . | 2.6% | 3.16µM* | -0.3% | ?
CCOC(=O)c1cc2c3ccccc3n(CC)c2nc1N | -3.4% | 1.5% | -1.5% | ? | 15.8µM* | -1.3%
CC12CCC(O)CC1=CCC1C2CCC2(C)C1CCC21CCC(=O)O1 (configuration not stated) | -0.1%[46.1 µM] | 20µM* | -3.9% | 13.2% | -0.9% | -14.1%
O=C(Nc1ncn[nH]1)c1cc(S(=O)(=O)Nc2ccc(Cl)cc2)ccc1Cl | -5.3%[46.1 µM] | -2.4% | -2.1% | -1.5% | -2.0% | -8.1%
COc1cccc2c1nc(C)c1cc(C)oc12 | -5.2% | -6.3% | 1.7% | 1.3% | 28.2µM* | -5.9%
CNC(=O)Cn1ncc2c3ccccc3n(C)c2c1=O | -6.8% | 3.4% | -1.4% | 0.1% | 3.7% | -6.7%
Cc1cc2cc3c(=O)[nH]c(=O)nc-3n(CC(O)C(O)C(O)CO)c2cc1C (configuration not stated) | -0.2% | . | 1.3% | . | 35.5µM* | .
Cc1nc2c(ccc3nc(NC(=O)Cc4ccccc4)sc32)s1 | -0.2% | 11.2µM* | 3.0% | 18.3% | -3.9% | -2.9%
Cc1ccc(CNC(=O)c2cnn3c(C)c(Cc4c(F)cccc4Cl)c(C)nc23)cc1 | . | . | -1.3% | . | ? | .
Cc1ccc2nc(-c3ccc(SCC(=O)Nc4nnc(C)s4)nc3)[nH]c2c1 | -1.8%[46.1 µM] | -3.8% | -10.5% | 9.9% | -1.2% | .
CCOC(=O)N1CCN(c2nc3ccccc3nc2C(C#N)C(=O)NCCc2ccccc2)CC1 (configuration not stated) | 2.5% | 4.8% | -1.2% | -2.4% | 14.1µM* | -5.4%
COCc1c(C(=O)N2CCN(C)CC2)cnn1-c1ncc2c(n1)-c1ccccc1CCC2 | . | . | -2.8% | . | . | .
O=S(=O)(NC1CCCC1)c1cccc(-c2nnc(-c3ccccc3)o2)c1 | 3.4% | 5.8% | 1.5% | . | ? | -2.1%
Cc1cc(C)n(Cc2cccc(C(=O)NCC3Cc4cccc(-c5ncccn5)c4O3)c2)n1 (configuration not stated) | . | . | -3.8% | . | . | .
C=C1C(=O)OC(CCCCCCCC)C1C(=O)O (configuration not stated) | . | . | -4.5% | . | . | .
COC(=O)c1cc(CNC(=O)c2cccc(F)c2)cc(NC(=O)c2ccccc2OC)c1 | . | . | -1.0% | . | . | .
Cn1cc(CCC(=O)NCc2cccc(Cl)c2)c2ccccc21 | 1.1% | 31.6µM* | -7.2% | 5.1% | . | -7.3%
COc1cc2c(=O)n(Cc3ccccc3)c(=O)n(CC(=O)NCCc3ccccc3)c2cc1OC | -15.9% | -2.4% | -5.4% | -1.7% | 28.2µM* | 1.4%
Cc1ccc(NS(=O)(=O)c2cccc(C(=O)N3CCCCCC3)c2)cc1 | -2.7% | 2.3% | -3.8% | 3.2% | 0.3% | .
C=CCOc1c(CNc2ccc(C(=O)O)cc2)cccc1OC | 2.0%[46.1 µM] | 11.9% | -2.2% | 1.1% | -10.5% | -3.8%
O=C(C1=NN(c2ccccc2)C2C(=O)N(c3cccc(Cl)c3)C(=O)C12)c1ccccc1 (configuration not stated) | 6.9%[46.1 µM] | 10.2% | -4.3% | -2.1% | 17.8µM* | 2.8%

Screening data (PubChem BioAssay)
